Assay outcomes as filed in PubChem.
An excerpt weighted towards active compounds, which were near 5.2% of everything screened.
Tau fluor counter = counter-screen for tau fibril formation inhibitors; AID 1463; hit rate 0.93% among 280,000; tau K18 P301L Alexa594 fluorescence, heparin fibrillization; Potency, µM (series often up to 57.7 µM), for the others: at the highest dose activity change, negative = decrease; note: potency is the fitted concentration of half-maximal effect; nearly all actives have a fitted effect of over 55% in size
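Human K18 P301L tau (15 uM unlabeled plus 0.24 uM Alexa 594-labeled, final) in 100 mM sodium acetate pH 7 was mixed with compound and 20 uM heparin and incubated 6 hr at 37 C.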
Tau ThT inhib = blocks human tau fibril formation measured by thioflavin T; recombinant tau K18 P301L (four-repeat tau fragment), heparin-induced fibrillization, ThT fluorescence; Potency, µM (titrated, usually from 57.4 µM), for inactives: at the top dose activity, negative = inhibition, usual class: inhibitors; hit rate 2.1% among 270,000; AID 1460; note: potency is the fitted concentration of half-maximal effect; nearly all actives have a fitted effect of over 55% in size
Target sequence (P10636 561-689 P618L limits assumed): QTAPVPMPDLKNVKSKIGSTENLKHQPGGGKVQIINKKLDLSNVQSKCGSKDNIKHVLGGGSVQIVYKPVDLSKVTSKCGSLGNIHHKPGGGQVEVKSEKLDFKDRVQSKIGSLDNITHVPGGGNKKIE
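Tau K18 P301L fragment (15 uM unlabeled plus 0.24 uM Alexa 594-labeled) in 100 mM sodium acetate pH 7 with compound, fibrillization induced by 20 uM heparin for 6 hr at 37 C. Thioflavin T (30 uM) added, fluorescence read after 1 hr (ex 450, em 510 nm).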
Sfp inh = Sfp phosphopantetheinyl transferase inhibition; Q9F4F7; Biochemical Sfp PPTase activity, qHTS; Potency, µM, for inactives: largest response in the series, negative = inhibition, actives largely listed as inhibitors; hit rate 3.5% among 310,000; AID 1490;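 note: the enzyme is Sfp with the accession as filed and its product quenches rhodamine fluorescence; potency is the fitted concentration of half-maximal effect; 0% = enzyme reaction without inhibitor and -100% = no enzyme wells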
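Fluorescence-quenching assay: 15 nM Sfp-PPTase preincubated 15 min at room temperature with compound, then 5 uM rhodamine-CoA and 12.5 uM BHQ-2-labelled YbbR peptide added. Fluorescence (ex 525/em 598 nm) read at start and after 30 min; difference gives rate.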
FBPA coupling cs = coupling enzyme interference in Giardia aldolase counter-screen. hit rate 0.67% among 290,000. coupling enzyme system counterscreen, AmpLite Red fluorescence. AID 2472. activity change, negative = inhibition, % at 58.2 µM, hits read low; in the data active = activity change below about -30%
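Counterscreen of the coupled detection system alone, without aldolase: glyceraldehyde-3-phosphate coupling enzymes plus AmpLite Red readout. Compounds at 57.5 uM final, 10 min RT preincubation, 20 min RT reaction, fluorescence 525/598 nm.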
Tau FP inhib = blocks human tau fibril formation measured by polarization; P10636; K18 P301L tau heparin fibrillization, Alexa594 FP, 6 h; Potency, µM (highest dose often 57.7 µM), for the others: top-dose activity, negative = inhibition, usual class: inhibitors; hit rate 0.39% among 280,000; AID 1468; note: potency is the fitted concentration of half-maximal effect; nearly all actives have a fitted effect of over 55% in size
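Recombinant K18 P301L […], labeled with Alexa 594 at 0.24 uM over 15 uM unlabeled; heparin inducer 20 uM final; 37 C, 6 hr; FP endpoint.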
An asterisk follows results filed as active; ? = inconclusive; / = not tested or not shown; ! = not active in a repeat; [ ] = dose if it differs, or a comment. Unless noted, calls come from the whole dose curve; as a rule, active = well fitted curve in the direction sought with a large enough effect; inconclusive = small, poorly fitted or top-dose-only effect, or another doubt; inactive = no such curve, though single readings can be large; an effect the other way counts as inactive or inconclusive. Unless noted, % is set by controls: 0 for no effect and ±100 for the full control effect.

SMILES	Tau fluor counter	Tau ThT inhib	Sfp inh	FBPA coupling cs	Tau FP inhib
COc1cccc(/C=N/NC(=O)c2c(C)nc3ccc(Br)cn23)c1	1%	-7%	18%	-33*	-1%
COc1coc(C(O)C[N+](=O)[O-])cc1=O (stereo not drawn)	-4%	?	32µM*	2	-3%
CCOCN(C(=O)Cn1cnc2cc(C)c(C)cc21)c1c(C)cccc1CC	-10%	-13%	/	/	-6%
FC(F)(F)c1nc2cc3nc4ccccc4[nH]c3cc2n1	-30%	5µM*	2%	-19	?
Cc1cc([N+](=O)[O-])cc(/C=N\NC(=O)C2COc3ccccc3O2)c1O (stereo not drawn)	?	13µM*	20%	8	9%
Cc1cc(S(=O)(=O)ON2C(=O)c3ccccc3C2=O)ccc1F	/	/	11µM*	-1	/
O=[N+]([O-])c1ccc(-c2cnc(NO)nc2)cc1	-7%	?	56µM*	-3	-3%
O=C(CNc1ccc(Br)cc1)c1ccc(O)cc1	?	?	40µM*	8	7%
Cc1cc(Nc2cccc(Cl)c2)nc2ccc(NC(=O)Cc3cccc(C(F)(F)F)c3)cc12	4µM*[quencher]	?	/	/	?
CC1(C)Cc2c(C#N)c(NC3CCCCC3)nc(-c3ccco3)c2CO1	-4%	?	3.5µM*	-30*	-8%
Cc1ccc(C(CC(=O)c2ccc(Cl)cc2)C(=O)O)cc1 (stereo not drawn)	8%	1%	10%	1	7%
CCOc1cc2[nH]c(=O)n(CCCCC(=O)N3CCN(c4ccccc4OC)CC3)c(=O)c2cc1OCC	-11%	-3%	/	/	-3%
Cc1ccc(Nc2c(-c3ccc(N4CCOCC4)cc3)nc3cccc(C)n23)cc1	?	?	/	/	7%
COc1ccc(-c2nc(Cn3c(SCc4cccc(C(F)(F)F)c4)nc4cccnc43)c(C)o2)cc1OC	-19%	?	/	/	8%
Cc1ccc(CN(C)C(=O)C2CCC(=O)N(CCc3ccccc3)C2)o1 (stereo not drawn)	/	/	35µM*	0	/
O=C(Nc1cccc2ccccc12)c1cn(-c2ccccc2)nc1-c1cccs1	-29%	1%	19%	/	?
O=C(CC1Sc2ccccc2NC1=O)Nc1cccc(C(F)(F)F)c1 (stereo not drawn)	-24%	6%	/	/	-13%
CC(C)(C)N1NC2(CCCCC2)NC1=S	-5%	-7%	22µM*	4	-6%
COCc1[nH]nc2c1C(c1c(F)cccc1Cl)C(C#N)=C(N)O2 (stereo not drawn)	-6%	1%	?	-39*	-10%
COC(=O)/C=C\c1cc(O)ccc1O	-27%	?	50µM*	-8	0%
COc1ccc(CNC(=O)CCc2nc(-c3ccc(C)cc3)no2)c(OC)c1	-19%	-9%	/	/	5%
O=C(CN1CCCc2ccccc21)N/N=C/c1ccccc1	?	?	16%	0	11%
O=C(NC1CCSc2ccccc21)c1cc(S(=O)(=O)N2CCOCC2)ccc1F (stereo not drawn)	/	/	21%	/	/
COC(=O)C1=C(C(=O)OC)[C@@H]2N(C)c3ccccc3[C@@]23C[C@@H](CO)N(C(=O)c2ccco2)C3=N1	-3%[11.6 µM]	2%[11.5 µM]	10%	1	-3%[11.6 µM]
Cc1ccc2c(c1)C(C)CC(C)(C)N2C(=O)CN1CCN(C)CC1 (stereo not drawn)	2%	/	56µM*	0	-2%
O=C(COCc1cc(-c2cccs2)on1)Nc1cccc(Cl)c1Cl	?	?	/	/	-5%
Cc1ccc(Nc2nn3c(=O)c4cc5c(cc4nc3s2)OCO5)cc1Cl	-21%	?	/	/	-11%
OCC1O[C@@H](O[C@@H]2C(CO)OC(O)C(O)C2O)C(O)C(O)C1O (stereo partly drawn)	/	/	28%	/	/
